Compound activity deposited in PubChem BioAssay by National Center for Advancing Translational Sciences (NCATS).
Pf Dd2 growth – inhibitors of Plasmodium falciparum Dd2 growth. P. falciparum Dd2 growth, SYBR Green, 72 h. Potency, µM (top dose mostly 28.9 µM), for inactives: at the highest dose activity, negative = inhibition, usual class: inhibitors. 120,000 compounds, 4.3% hits; active means well fitted inhibition curve with a large enough effect;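 further: plate controls were DMSO vehicle for no effect and reference drug for full effect; nearly all actives have a fitted effect of over 65% in size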
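Infected erythrocytes (Dd2, 0.3% parasitemia, 2.5% hematocrit final) are added to compound in RPMI-1640/Albumax II medium, grown 72 h at 37C in low oxygen, then lysed with saponin/Triton-X containing SYBR Green and read by fluorescence.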
* = called active by the depositor; [ ] = dose if it differs, or a comment. Shown is part of a subset that was picked to be rich in hits. Potency means the concentration at half of the fitted maximal effect.

COc1ccc(S(=O)(=O)N2CCC(C(=O)Nc3ccc(Oc4ccccc4)cc3)CC2)cc1 was read as Pf Dd2 growth -5%.
For Cc1ccccc1OCCn1cc(C(=O)c2ccco2)c2ccccc21 the results were Pf Dd2 growth 1.3µM*.
`O=C(NCCN1CCCC1)C1Cn2cccc2C(=O)N1Cc1cccnc1` (stereo not drawn) gave Pf Dd2 growth 19%.
`Cc1nc(C)c(C(=O)N2CCC3(CC2)CC(N2CCOCC2)CCO3)s1` (stereo not drawn) gave Pf Dd2 growth 39%.
`CN1CCN(Cc2nc(C3(O)CCN(Cc4ccccc4)CC3)cs2)CC1` gave Pf Dd2 growth inactive.
COCC(=O)NCC1c2cc(OC)c(OC)cc2CCN1C(=O)Nc1cccc(F)c1 (stereo not drawn) was read as Pf Dd2 growth inactive.
Screening CCOC(=O)c1c(C)oc2ncnc(NCCc3ccccc3)c12 returned Pf Dd2 growth -6%.
Screening CCOc1ccc(C(=O)c2cn(CC(=O)Nc3ccc4c(c3)OCCO4)c3ccc(OC)cc3c2=O)cc1 returned Pf Dd2 growth -22%.
Screening CCOC(=O)c1cccc(NC(=O)C2CCCN(S(=O)(=O)c3cc(Br)cc4c3N(C(=O)CC)CC4)C2)c1 (stereo not drawn) returned Pf Dd2 growth -23%.
O=C1NC2(CCCN(C(=O)c3ccc(C(F)(F)F)cc3)C2)Oc2ccccc21 (stereo not drawn) was read as Pf Dd2 growth inactive.
Screening Cc1ccc(C)c(N2CCN(CCCNC(=O)Cn3ncc4c5ccccc5n(C)c4c3=O)CC2)c1 returned Pf Dd2 growth -26%.
For CC(C)c1ccc(C2N=C(N)Nc3nc4ccccc4n32)cc1 (stereo not drawn) the results were Pf Dd2 growth 3.2µM*.
CCCn1cc(S(=O)(=O)c2ccc(C)c(C)c2)c(=O)c2cc(F)c(N3CCC(C)CC3)cc21 was read as Pf Dd2 growth -10%.
For O=C(CCc1n[nH]c2c1CCCC2)N1CC[C@H]2CNC[C@H]21 the results were Pf Dd2 growth -6%.
COc1cccc(CCC(=O)N2CCC(CC(=O)NC3CC3)C2)c1 (stereo not drawn) was read as Pf Dd2 growth -10%.
Screening Cc1ccc(NC(=O)c2cc3c(N4CCSCC4)nc(C)cn3n2)c(C)c1 returned Pf Dd2 growth -6%.
Screening COc1ccc(OC)c(CNC(=O)c2c(C)oc3ncn(CC(C)C)c(=O)c23)c1 returned Pf Dd2 growth 10µM*.
COc1cccc(-c2nc(SCC(=O)Nc3ccc4c(c3)OCCO4)c(-c3ccccc3)[nH]2)c1 was read as Pf Dd2 growth -28%.
`Cc1ccccc1C(=O)N1CCc2nc3cc[nH]n3c(=O)c2C1` gave Pf Dd2 growth inactive[5.79 µM].
For COc1ccc(NC(=O)Cn2c(=O)n(Cc3nc(C)no3)c(=O)c3cc4c(cc32)OCO4)cc1OC the results were Pf Dd2 growth -8%.
For CCc1ccc(NS(=O)(=O)c2ccc3[nH]cc(C(=O)NCCc4ccccc4)c(=O)c3c2)cc1 the results were Pf Dd2 growth -13%.
For O=C(COc1ccccc1)Nc1sc2c(c1C(=O)Nc1ccccc1Cl)CCCCC2 the results were Pf Dd2 growth 97%.
O=C1CC2(CCN(Cc3ccc(C(F)(F)F)cc3F)C2)C(=O)N1 (stereo not drawn) was read as Pf Dd2 growth -8%.
COc1cc(SC)c(OC)cc1CN1CCC2(CC(=O)NC2=O)C1 (stereo not drawn) was read as Pf Dd2 growth -13%.
CC(=O)NCC(=O)N1Cc2ccccc2CC2(CCN(CC3CCCCC3)C2)C1 (stereo not drawn) was read as Pf Dd2 growth -24%.
For NC(=O)[C@H](Cc1ccc(O)cc1)NC(=O)C1=C[C@@H](NC(=O)c2ccc(F)c(Cl)c2)[C@@H](O)[C@H](O)C1 the results were Pf Dd2 growth 11%.
Cc1ccc2nc(COCC(=O)N[C@H]3CC[C@@H]4CCC[C@@H]43)[nH]c2c1 was read as Pf Dd2 growth -14%.
Screening COc1ccc(C2Cn3cnc(-c4nc(-c5ccc(SC)cc5)no4)c3CO2)cc1 (stereo not drawn) returned Pf Dd2 growth inactive.
For C[S+](=O)([O-])N1Cc2ccccc2CC2(CCN(CC3CCCCC3)CC2)C1 the results were Pf Dd2 growth -21%.
For COCCNc1nc(C)nc2c1CCN(Cc1ccccc1C#N)CC2 the results were Pf Dd2 growth inactive.
`Cc1cc(NC(=O)CCCn2c(C)c3cnn(-c4ccccc4)c(=O)c3c2C)ccc1Br` gave Pf Dd2 growth 11µM*.
For C[C@@H]1CN(C(=O)c2cnc3sccn3c2=O)C[C@@]1(O)C1CCC1 the results were Pf Dd2 growth -2%.
`CC(C)Nc1ccc2nnc(-c3ccc(F)cn3)n2n1` gave Pf Dd2 growth -14%[44.1 µM].
Screening Cc1nsc(NC(=O)NC(C)c2ccc(Cl)cc2)n1 (stereo not drawn) returned Pf Dd2 growth -1%.
For CCC(=O)N1CCC2(CC1)c1[nH]c3ccc(OC)cc3c1CCN2C the results were Pf Dd2 growth -5%.
`O=C(N[C@H]1C[C@H]2C(=O)Nc3ccccc3C(=O)N2C1)c1cccnc1` gave Pf Dd2 growth 15%[44.1 µM].
`COc1ccc(C(=O)N2CCC(C(NC(=O)c3cccc(OC)c3)C(=O)N3CCCC3)CC2)cc1` (stereo not drawn) gave Pf Dd2 growth inactive.
CN(C)c1ccc(CNC(=O)CCCN2C(=O)CCn3nc(-c4cccn4C)cc32)cc1 was read as Pf Dd2 growth -2%.
Screening COc1ccc(C(=O)N2CCC(n3c(=O)[nH]c4ccccc43)CC2)cc1 returned Pf Dd2 growth 7%.
Screening COc1cccc(CC(=O)N2CCC3(CC2)CC(Cc2nc(-c4cccnc4)no2)CCO3)c1 (stereo not drawn) returned Pf Dd2 growth 8.9µM*.
`O=C(c1cn[nH]c1)N1CCC(c2nc(CCOCC3CCCC3)no2)C1` (stereo not drawn) gave Pf Dd2 growth -12%.
`CCCN(C)C(=O)Cc1ccc(N(Cc2ccc(C)cc2)C(=O)c2ccco2)cc1` gave Pf Dd2 growth -7%.
CC(C)CCN(CCC(=O)NCCc1ccccc1)C(=O)c1ccoc1 was read as Pf Dd2 growth -5%.
For COc1ccc(CN2CCCC3(COc4ccccc4[S+](=O)([O-])N3)C2)cc1 (stereo not drawn) the results were Pf Dd2 growth -2%.
`CN1C(=O)CC(C(=O)O)C12CCN(C/C=C/c1ccccc1)CC2` (stereo not drawn) gave Pf Dd2 growth -5%.
Screening Cc1ccc(OCCSc2nnc(-c3cccs3)o2)cc1 returned Pf Dd2 growth 11µM*.
Screening c1ccc(CN2CCCCC2c2nc(CCOCC3CCCC3)no2)nc1 (stereo not drawn) returned Pf Dd2 growth -22%.
`CC(C)(C)CC(=O)Nc1nc2c(s1)C[C@@H]1[C@](C)(CO)[C@H](O)CC[C@@]1(C)[C@@H]2CC(=O)Nc1ccccc1` gave Pf Dd2 growth 11µM*.
For Cc1cccc(CN2CCCCCNC(=O)[C@@H]3CCC[C@@H]32)c1 the results were Pf Dd2 growth -27%.
COc1cccc(CNC(=O)c2cc(-c3cccc(OC)c3)n[nH]2)c1 was read as Pf Dd2 growth 10%.
For Cc1cccc(C(=O)N2C(C(=O)NCc3ccccc3)COC23CCN(C(=O)CC(C)C)CC3)c1 (stereo not drawn) the results were Pf Dd2 growth inactive.
O=C1CCC2(CCCO2)CCN1Cc1cccc(F)c1 (stereo not drawn) was read as Pf Dd2 growth 10%.
For CN1CCN(c2ccc(-c3cc4c(ccn4C)c(C(=O)NCc4cccnc4)n3)cc2)CC1 the results were Pf Dd2 growth 6.3µM*.
For Cc1cc(C)c(/C=C/c2onc(C)c2S(=O)(=O)N2CCC(C(=O)NCc3ccco3)CC2)c(C)c1 the results were Pf Dd2 growth 11µM*.
`Cc1noc(C)c1CCC(=O)N1CC[C@@H](NC(=O)c2cnccn2)[C@H](O)C1` gave Pf Dd2 growth -11%.
Screening NCc1ccccc1-c1nc2c([nH]1)CCNC2C(=O)O (stereo not drawn) returned Pf Dd2 growth 3%.
Cc1ccc(NC(=O)C2CCCN2S(=O)(=O)c2cccc3nsnc23)c(Br)c1 (stereo not drawn) was read as Pf Dd2 growth 7.1µM*.
